Measured values published in PubChem BioAssay AID588511 (Johns Hopkins Ion Channel Center, 2011).
Out of some 310,000 compounds screened, about 3,600 (1.2%) were called active.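 The calls were made as follows: active = ratio plate-corrected score three or more library SD toward inhibition, starting fluorescence score within five deviations; inactive = the rest.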 The sample as a whole holds a higher share of actives than the screen did.

Molecular target: Anoctamin-1 (Mus musculus) (UniProt Q8BHY3)
Sequence (Q8BHY3 whole entry, looked up): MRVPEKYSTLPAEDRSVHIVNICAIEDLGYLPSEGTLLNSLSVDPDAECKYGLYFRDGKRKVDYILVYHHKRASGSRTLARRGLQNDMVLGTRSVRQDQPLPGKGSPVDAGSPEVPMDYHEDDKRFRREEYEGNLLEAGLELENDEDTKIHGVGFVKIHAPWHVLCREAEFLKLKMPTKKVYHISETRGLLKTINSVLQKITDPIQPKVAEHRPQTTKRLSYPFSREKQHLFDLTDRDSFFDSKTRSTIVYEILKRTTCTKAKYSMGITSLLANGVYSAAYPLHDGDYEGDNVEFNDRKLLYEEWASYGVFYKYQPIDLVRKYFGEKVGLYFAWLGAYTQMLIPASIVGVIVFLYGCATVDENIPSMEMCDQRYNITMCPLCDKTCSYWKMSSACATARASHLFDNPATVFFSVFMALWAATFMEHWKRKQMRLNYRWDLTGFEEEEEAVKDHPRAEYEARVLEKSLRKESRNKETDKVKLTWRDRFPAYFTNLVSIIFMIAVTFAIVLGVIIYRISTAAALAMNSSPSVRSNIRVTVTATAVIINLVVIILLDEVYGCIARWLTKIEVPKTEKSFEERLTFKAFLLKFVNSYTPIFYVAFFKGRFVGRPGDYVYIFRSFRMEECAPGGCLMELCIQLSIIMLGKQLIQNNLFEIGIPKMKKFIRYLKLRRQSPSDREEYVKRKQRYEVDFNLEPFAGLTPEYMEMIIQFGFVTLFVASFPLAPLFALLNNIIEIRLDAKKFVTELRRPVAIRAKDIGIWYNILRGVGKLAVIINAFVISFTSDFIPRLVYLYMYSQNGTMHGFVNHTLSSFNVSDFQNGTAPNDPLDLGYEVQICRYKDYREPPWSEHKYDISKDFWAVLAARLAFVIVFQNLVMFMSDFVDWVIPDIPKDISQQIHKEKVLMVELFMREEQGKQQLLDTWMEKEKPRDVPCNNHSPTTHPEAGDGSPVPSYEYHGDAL
Assay: blockers of mouse ANO1 Ca-activated Cl channel – cell-based, HTS, primary screen (AID 588511);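 as to normalized B-score (activity score, 25-100; higher = stronger inhibition): score derived from kinetic fluorescence span divided by baseline fluorescence per well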
Details: HEK293 TMEM16A/YFP iodide influx fluorescence, ionomycin; at 10 µM

SMILES | normalized B-score (activity score, 25-100; higher = stronger inhibition)
CN(c1ccccc1)S(=O)(=O)c1ccc(Cl)c(C(=O)OCC(N)=O)c1 | inactive
c1ccc(Cc2cc[n+](Cc3ccccc3)cc2)cc1 | inactive
Cc1ccc(S(=O)(=O)NCc2csc(C)n2)c(C)c1 | inactive
Cc1ccccc1CN1CCNC(=O)C1CC(=O)NCCC1=CCCCC1 (configuration not stated) | inactive
S=C(Nc1cccc(Cl)c1)Nc1ccc2c(c1)OCCO2 | inactive
CCC(=O)Nc1nc2ccccc2n1Cc1ccccc1C | inactive
CC(C)C(=O)Nc1cccc(NC(=S)NC(=O)C(c2ccccc2)c2ccccc2)c1 | inactive
COC(=O)c1c(C)c(C)nc(N)c1C#N | inactive
CCCC(C)n1[nH]c(=O)c2c(C)cc(C)nc21 (configuration not stated) | inactive
CC(C)C[C@H](NC(=O)C1CC(=O)N(c2ccc3c(c2)OCCO3)C1)C(=O)NC1CCCC1 (some centres not stated) | inactive
CC(=O)Nc1ccc(OC(=O)COc2ccc(Br)cc2)cc1 | inactive
COc1cc(CNCc2ccc(OC)c3ccccc23)cc(OC)c1OC | inactive
CCOC(=O)c1cc2cc(-c3c(C(=O)OCC)oc4cc(O)cc(O)c4c3=O)ccc2o1 | 100 (active)
COCc1c(C(=O)OCc2c(C)noc2C)oc2ccccc12 | inactive
CC1CCCCN1C(=O)Cn1c(=O)oc2cc(S(=O)(=O)N3CCCCC3)ccc21 (configuration not stated) | inactive
CCCCCCCCCCOC(=O)Cn1c(COc2ccc(C)cc2)[n+](C)c2ccccc21 | 25 (active)
Cc1nc(SC(C)C)[nH]c(=O)c1Cc1ccccc1 | inactive
CN(C)C(=O)CCC(=O)N1CCCCC1C(=O)Nc1ccc(Oc2ccccc2F)cc1 (configuration not stated) | inactive
CCn1cc(CN2CCC(C(=O)Nc3cccc(-c4cccc(Cl)c4)c3)CC2)cn1 | inactive
Cc1ccc(C)c(N2CCN(C(=O)CCc3nc4ccccc4[nH]3)CC2)c1 | inactive
Cn1cnc(C(F)(F)F)c1-c1ccc([N+](=O)[O-])cc1 | inactive
COc1ccccc1CNC(=O)CNC(=O)c1cn(-c2ccccc2OC)c(=O)c2ccccc12 | inactive
CC1(C)CCc2nc(SCc3ccccc3)c(C#N)cc2C1 | inactive

SMILES | normalized B-score (activity score, 25-100; higher = stronger inhibition)
Oc1ccccc1N1CCN(c2ncnc3sc(-c4ccccc4)cc23)CC1 | inactive
Cc1cccc(-n2c(SCC(N)=O)nc3c(c2=O)C2(CCCCC2)Cc2ccccc2-3)c1 | 100 (active)
COc1cccc(NC(=O)c2ccc(S(=O)(=O)N(C)C)cc2)c1 | inactive
CCCCCCCCn1c2c(c(=N)c3c1CCC3)CCCC2 | 100 (active)
CSc1nc2nc3c(c(=O)n2[nH]1)CCC3 | inactive
O=C(N/N=C/c1cc(Br)c(O)c([N+](=O)[O-])c1)C(O)(c1ccccc1)c1ccccc1 | inactive
C=CCn1c(SCC(=O)NCc2ccccc2)nnc1-c1cc(Br)ccc1O | inactive
N#CC1=C(SCc2ccccc2)NC(=O)C(C#N)C12CCCC2 (configuration not stated) | 25 (active)
O=c1[nH]c(SCc2ccccc2)nnc1-c1ccccc1 | inactive
Cc1cccc(NC(=O)CSc2nnc(CCCCCNC(=O)OC(C)(C)C)o2)c1C | inactive
Cc1cc(C(F)F)n2nc(C(=O)Nc3ccc(S(=O)(=O)NC45CC6CC(CC(C6)C4)C5)cc3)nc2n1 | inactive
CCOc1ccc(S(=O)(=O)N2CCCC(C(=O)N3CCC(C(N)=O)CC3)C2)cc1Cl (configuration not stated) | inactive
COc1cc(OC)cc(C(=O)NNC(=O)CNC(=O)c2ccc(Br)o2)c1 | inactive
CNS(=O)(=O)c1cnccc1N1CCN(c2cccc(C)c2)CC1 | inactive
CC(C(=O)NC1CCS(=O)(=O)C1)N1C(=O)/C(=C/c2ccc(Cl)cc2)SC1=S (configuration not stated) | inactive
COc1cccc(OC)c1C(=O)N1CCN(Cc2cccnc2)CC1 | inactive
O=C(Nc1nnc(S(=O)(=O)N2CCCCCC2)s1)c1cccc(Br)c1 | inactive
CN(C)c1cc[n+](Cc2ccccc2)cc1 | 25 (active)
O=C(CN1C(=O)/C(=C/c2ccccc2F)Sc2ccccc21)NCc1cccnc1 | 100 (active)
CCOC(=O)c1cccc(NC(=O)CCc2c(C)nc3ncnn3c2C)c1 | inactive
O=C(NCCc1ccc(Cl)cc1Cl)c1cc([N+](=O)[O-])c[nH]c1=O | 100 (active)
O=c1c(-c2ccc3c(c2)OCCO3)c(C(F)(F)F)oc2cc(O)cc(O)c12 | inactive
CCOC(=O)C(Sc1ncc(C#N)c(N)n1)C(C)C (configuration not stated) | 100 (active)

SMILES | normalized B-score (activity score, 25-100; higher = stronger inhibition)
CCCCn1c(SCc2ncc(-c3ccccc3)o2)nc2cc(S(N)(=O)=O)ccc21 | 25 (active)
COc1cc(SC#N)ccc1N=Cc1c(C)[nH]n(-c2ccc(C)cc2)c1=O | inactive
CCCCn1ccnc1C(=O)c1cccc(S(=O)(=O)N2c3ccccc3CC2C)c1 (configuration not stated) | 25 (active)
CC1=NN(c2ccccc2)C(=O)C1C(=O)c1ccc([N+](=O)[O-])cc1 (configuration not stated) | inactive
CCOc1ccc(CN2CCN(Cc3c[nH]c4ccccc34)CC2)cc1 | inactive
NC(=O)C1=C[C@@H](c2ccc3c(c2)OCO3)C[C@@H](OCCCCO)O1 | inactive
CCOC(=O)C1CCN(S(=O)(=O)c2c(C)noc2C)CC1 | inactive
Cc1ccc(-c2noc(CSc3nnc(-c4cccs4)n3C)n2)cc1 | inactive
Cc1oc2nc(SCC(=O)NCc3cccnc3)nc(N)c2c1C | 100 (active)
O=C(CSc1nc(=O)n2ccccc2n1)Nc1ccc2c(c1)OCCO2 | inactive
Cc1nc(SCC(=O)N2CC(=O)Nc3ccccc32)c2c(C)c(C)sc2n1 | inactive
Cc1cc(C)c(S(=O)(=O)c2cc(F)ccc2C)c(=O)[nH]1 | inactive
CN(C)CCCN(C(=O)c1ccc(S(=O)(=O)N2CCCc3ccccc32)cc1)c1nc2ccc(F)cc2s1 | inactive
COc1ccccc1-n1cnc2cc(NS(=O)(=O)c3ccccc3)ccc21 | inactive
O=C(CC1C(=O)NCCN1CC(c1ccccc1)c1ccccc1)NCCc1cn[nH]c1 (configuration not stated) | inactive
CC1(N2CCOCC2)CC2(O)C(=[N+]1[O-])CCc1nonc12 (configuration not stated) | inactive
CC(=O)Nc1ccc(C(=O)OCC(=O)Nc2ccc([N+](=O)[O-])cc2C(F)(F)F)cc1 | inactive
O=C(Nc1cccc(-c2cscn2)c1)C1CCN(Cc2ccsc2)CC1 | inactive
Cc1ccccc1NC(=O)C(C)c1ccc(-c2ccccc2)c(F)c1 (configuration not stated) | 100 (active)
COc1cccc(C(=O)NCCS(=O)(=O)NCC2CCCO2)c1 (configuration not stated) | inactive
CC1=CC2=NC(=O)/C(=C/c3coc4ccccc4c3=O)C(=N)N2O1 | inactive
